Source: PubChem BioAssay
HIF act – HIF pathway transcriptional activators, primary screen, cell-based, U2OS HRE-luciferase, luminescence; AID 1910, 2009; U2OS HRE-luciferase reporter; normalized: DMSO 0%, desferrioxamine 100%; activation, % at 7.5 µM (by protocol); hit rate 0.32% among 300,000;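 active = mean activation of at least 10% of the iron chelator positive control signal, with at least half of replicates also reaching 10%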
TNF necrop inh – inhibitors of TNF-alpha triggered necroptosis, primary screen, cell-based, Jurkat FADD-/-, single concentration. activation (protection from cell death), % at 10 µM. Jurkat FADD-/- TNF necroptosis rescue, ATP luminescence, 24 h; 0 = TNF only, 100 = no-TNF cells. AID 463075, 2010. hit rate 0.068% among 220,000;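 active = activation, meaning protection from cell death, of at least 50% relative to plate controls; inactive = activation below 50%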;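 note: necroptosis triggered by 40 ng/mL TNF-alpha added together with compound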
Calb FLC – C. albicans growth inhibition with fluconazole, primary screen, CaCi-2 strain, Alamar Blue fluorescence; C. albicans CaCi-2 (fluconazole-resistant clinical isolate) + fluconazole, 48 h; AID 1979, 2009; growth inhibition, % (concentration not given with the values); hit rate 0.57% among 300,000;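 active = growth inhibition above about 58% in most replicates, limit read from the data, passing the limit was not always enough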;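 note: all wells also contain fluconazole at 8 µg/ml as a sub-toxic cotreatment; 0% = median of DMSO wells and 100% = median of geldanamycin control wells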
zVAD death inh – inhibitors of zVAD-triggered necroptosis, primary screen, L929 cells; L929 zVAD necroptosis rescue, ATP luminescence, 24 h; with zVAD 60 µM; viability rescue, % at 10 µM; hit rate 0.38% among 220,000; AID 1377, 2008;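 active = activation, scaled between plate controls, above about 75%, limit read from the data; inactive = activation under that limit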;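 note: 0% = zVAD with DMSO and 100% = DMSO alone without zVAD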
Numbers without * were called inactive; ? = inconclusive; · = not tested or not shown. Rows were chosen to be rich in hits. Some 1.1% of all compounds tested hit in one or more screens of this group.

SMILES	HIF act	TNF necrop inh	Calb FLC	zVAD death inh
COc1ccc(N(CC(=O)Nc2cccc(C)c2)S(=O)(=O)c2ccc(C)cc2)cc1OC	-0.7	·	-9.1	·
CC1CCC(C(C)C)C(OC(=O)C[n+]2cc(-c3ccc(Cl)cc3)n3c2CCCCC3)C1 (centres undefined)	-0.1	-0.4	95.0*	2.2
Cc1sc2nc(CSCC(=O)N(CCC#N)c3ccccc3)[nH]c(=O)c2c1C	0.6	0.7	27.5	1.4
O=c1[nH]c2ccccc2nc1/C=C/c1ccc(F)cc1	3.1	-3.6	-16.9	67.3
CC(=O)Nc1ccc(N(C(=O)CNC(=O)c2ccco2)C(C(=O)NC2CCCC2)c2ccco2)cc1 (centres undefined)	-0.2	·	-1.3	·
CC1(C)CC(N2CCCC2)=CC(=[N+]2CCCCCC2)C1	0.2	-4.7	88.2*	-1.4
CCc1nnc(NC(=O)CN2C(=O)CCC2=O)s1	-0.2	1.3	-1.4	0.7
N#Cc1nc(-c2ccc(F)cc2)oc1NCc1ccccc1	0.6	1.3	3.3	0.2
CCOc1ccc(Nc2ccc([N+](=O)[O-])c3nonc23)cc1	2.5	·	70.8	·
Clc1ccc(-c2c[n+](Cc3ccc(Br)cc3)c3n2CCCCC3)cc1	-0.7	-0.8	106.4*	1.2
CCOc1ccc(CNc2ccc(CNc3ncn[nH]3)cc2)cc1	-1.3	-0.7	102.0*	0.1
O=C(N/N=C/c1cc(O)ccc1Br)c1cccnc1	13.6*	·	2.8	·
CCCCOc1ccc(C(=O)NCC(=O)OC2CCOC2=O)cc1 (centres undefined)	305.5*	1.1	4.2	-0.1
CCCCc1nnc(NC(=O)C(C)Sc2nc(N)cc(=O)[nH]2)s1 (centres undefined)	0.0	0.5	75.6*	0.1
CCC(=O)N1CCN(c2ccc(NC(=O)c3ccc4c(c3)OCCO4)cc2)CC1	0.4	-0.5	-1.3	0.0
O=C(OCCN1C(=O)c2cccc3c(N4CCOCC4)ccc(c23)C1=O)c1ccc(Cl)cc1	12.0*	-10.6	33.3	0.0
O=C1OC2(O)C3C4C=CC(C4)C3C(=O)N2c2ccccc21 (centres undefined)	0.1	1.7	-9.9	0.6
O=C(C1=C[C@@H](C2CC2)C[C@@H](OCCCCO)O1)N1CCN(Cc2ccc3c(c2)OCO3)CC1	40.0*	0.5	-9.7	-0.7
O=C(CSc1nncn1-c1ccccc1)Nc1cccc(S(=O)(=O)N2CCCCC2)c1	0.6	1.6	-33.1	0.3
Cc1cc(C(=O)Cn2nc(C(=O)O)c3ccccc3c2=O)c(C)n1-c1ccccc1	3.5	-1.0	-5.2	1.0
Cc1ccc(-c2nc3ccccc3nc2Cl)cc1	2.6	0.1	-8.9	5.6
COc1ccc(NC(=O)CCC(=O)N(Cc2ccc(OC)c(OC)c2)c2nccs2)cc1	170.2*	0.9	-2.4	-0.8
O=C(CCCCCN1C(=O)c2ccccc2C1=O)Nc1ccccc1	0.2	0.9	-8.2	-0.3
Cc1ccc(C(=O)NC2CC(=O)N(c3ccc4c(c3)OCCO4)C2)cc1[N+](=O)[O-] (centres undefined)	-0.2	·	3.1	·
CCCCNC(=O)CSc1nnc(Cc2ccc(Cl)c(Cl)c2)c(=O)[nH]1	0.0	·	5.7	·
SMILES	HIF act	TNF necrop inh	Calb FLC	zVAD death inh
O=C(O)c1cc2c(N3CCC(Cc4ccccc4)CC3)ncnc2s1	-0.2	0.5	?	0.7
O=C(c1ccc(COc2ccc3c(c2)CCC3)o1)N1CCN(c2ccccc2)CC1	1.4	-1.1	-2.3	1.0
Cc1cc(C)n(-c2nc(NCCCN(C)C)c3c4c(sc3n2)CCCC4)n1	0.2	-14.3	50.0	3.8
O=C(CNC(=O)c1ccc(Cl)cc1)OC1CCOC1=O (centres undefined)	-0.1	1.6	-3.3	1.2
CCS(=O)(=O)c1ccc(-c2cccc(NC(=O)COc3ccccc3)c2)nn1	60.4*	·	27.4	·
CC(Oc1ccccc1F)C(=O)NNC(=O)CC(C)c1ccccc1 (centres undefined)	-0.5	·	2.9	·
CCCCNC(=O)c1cn(C)c2ccc(S(=O)(=O)N3CCCC3)cc2c1=O	-0.4	·	85.5*	·
c1ccc(CC2CCN(c3ncnc4sccc34)CC2)cc1	0.4	-5.7	96.8*	-0.6
CCOC(=O)C1(CCCc2ccccc2)CCN(C2CCN(C(C)=O)CC2)CC1	-0.1	2.0	-3.9	-0.7
COC(=O)c1ccc(COc2cccnc2[N+](=O)[O-])cc1	0.2	·	-1.9	·
Cc1nnsc1C(=O)NNc1ccc(Cl)cc1	0.1	10.6	-21.5	1.1
CCCOc1ccc(C(=O)NNC(=S)NC(=O)c2cccs2)cc1	-1.5	·	93.1*	·
O=C(Cn1ccccc1=O)NCc1ccc(F)cc1	-0.1	·	-14.3	·
CN1CCN(C(=O)c2cnn(-c3ccccc3)c2NC(=O)c2ccccc2)CC1	0.0	-0.7	93.7*	-0.3
CN=C(Cc1ccccc1)C1=C(O)CC(C)(C)CC1=O	-0.5	86.7*	-4.3	52.9
O=C(N/N=C/c1ccc(O)cc1)c1csc2ccccc12	-0.7	-12.0	113.8*	0.6
Oc1c(CN2CCc3ccccc3C2)cc(Cl)c2cccnc12	50.3*	-10.0	83.3*	58.3
Cc1nn(C)cc1S(=O)(=O)NCc1ccc2c(c1)OCO2	262.6*	·	0.8	·
CCCC1(C(=O)OCC)NC(c2ccc(O)cc2)C2C(=O)N(c3cccc(C(C)=O)c3)C(=O)C21 (centres undefined)	-1.6	·	0.0	·
O=C(CCl)N1c2ccccc2CCc2ccccc21	-0.3	·	84.0*	·
Cc1ccc(C(=O)N/N=C/c2c(O)ccc3ccccc23)cn1	37.5*	·	88.8*	·
O=C(Nc1ccc(Cl)cn1)C1COc2ccccc2O1 (centres undefined)	2.6	88.9*	9.7	38.2
O=C(NNc1nc2ccc(Cl)cc2s1)c1cc(-c2cccs2)nc2ccccc12	0.3	-1.8	86.1*	·
COc1ccccc1NC(=O)C(=O)N/N=C(\C)CC(=O)Nc1ccc(OCc2ccccc2)cc1	0.0	-1.9	10.3	1.9
COc1ccccc1CNC(=O)CN(C)S(=O)(=O)c1cccc2cccnc12	-0.1	0.2	-8.2	-0.3
SMILES	HIF act	TNF necrop inh	Calb FLC	zVAD death inh
O=C(CCl)Nc1ccc(-c2ccccc2)cc1	-3.7	-15.6	91.6*	15.1
Cc1nc2ccc(NC(=O)COc3ccccc3)cc2s1	·	-0.6	107.7*	1.6
S=C(Nc1ccc(Cl)cc1)Nc1ccc2cn[nH]c2c1	10.4*	-2.2	4.4	-0.2
COc1c(C)cc(Br)cc1C(=O)Nc1ccc(S(N)(=O)=O)cc1	0.0	-1.1	-11.7	-0.1
Cc1nc2ccccc2c(=O)n1/N=C/c1ccc(O)c(O)c1O	-0.2	·	12.5	·
NNC(=O)c1cc(O)c(O)c(O)c1	-0.4	-0.2	95.2*	0.5
O=c1c2ccccc2nc(/C=C/c2ccc([N+](=O)[O-])o2)n1CCCO	4.5	-17.2	108.1*	-0.6
O=C(NNC(=O)c1ccc2ccccc2c1O)c1ccccc1Cl	0.1	-1.4	85.7*	0.0
